Source: PubChem BioAssay AID1159580 (chemical genetic matrix, 2015)
Among all 5,500 compounds or so, about 2,000 (36%) were called active. Not shown: some 18% with an inconclusive outcome. No stated cut-off is given here; in the data, active means normalized growth mostly below about 0.91 (no sharp cut-off); inconclusive means no clear call, values can overlap the other calls; inactive means mostly above about 0.92. The list shows a part of the results.

Assay: chemical genetic growth profiling, strain panel (AID 1159580);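 further: tested at 20 µM; growth read once vehicle control cultures reached saturation at 30 °C; 1 = growth at the plate median or of vehicle wells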
Conditions: growth OD

Measured: normalized growth

Cc1[nH]c2ccccc2c1CN(C)C
inactive: S. cerevisiae deletion strains, locus YJR075W, strain HOC1, stronger effect = lower value 1.03 | S. cerevisiae deletion strains, locus YKL009W, strain mrt4, stronger effect = lower value 0.974 | S. cerevisiae deletion strains, locus YKL068W, stronger effect = lower value 1.01 | S. cerevisiae deletion strains, locus YKL085W, strain MDH1 (second series), stronger effect = lower value 0.997 | S. cerevisiae deletion strains, locus YKL085W, strain MDH1, stronger effect = lower value 0.997 | S. cerevisiae deletion strains, locus YKL160W, strain elf1, stronger effect = lower value 1.01 | S. cerevisiae deletion strains, locus YKL190W, strain CNB1, stronger effect = lower value 1.02 | S. cerevisiae deletion strains, locus YKR001C, strain vps1, stronger effect = lower value 1.01 | S. cerevisiae deletion strains, locus YKR026C, strain gcn3, stronger effect = lower value 1.02 | S. cerevisiae deletion strains, locus YKR091W, strain srl3, stronger effect = lower value 1.01 | S. cerevisiae deletion strains, locus YLL001W, strain dnm1, stronger effect = lower value 1.01 | S. cerevisiae deletion strains, locus YLL026W, stronger effect = lower value 1.02 | S. cerevisiae deletion strains, locus YLL041C, strain sdh2, stronger effect = lower value 1.01 | S. cerevisiae deletion strains, locus YLR027C, strain aat2, stronger effect = lower value 1.01 | S. cerevisiae deletion strains, locus YLR039C, strain RIC1, stronger effect = lower value 1.1 | S. cerevisiae deletion strains, locus YLR058C, strain SHM2, stronger effect = lower value 1.03 | S. cerevisiae deletion strains, locus YLR102C, strain apc9, stronger effect = lower value 1 | S. cerevisiae deletion strains, locus YLR113W, strain HOG1, stronger effect = lower value 1 | S. cerevisiae deletion strains, locus YLR221C, strain rsa3, stronger effect = lower value 1.01 | S. cerevisiae deletion strains, locus YLR258W, strain gsy2, stronger effect = lower value 1 | S. cerevisiae deletion strains, locus YLR262C, strain YPT6 (second series), stronger effect = lower value 1.01 | S. cerevisiae deletion strains, locus YLR262C, strain YPT6, stronger effect = lower value 1.05 | S. cerevisiae deletion strains, locus YLR268W, strain sec22, stronger effect = lower value 0.979 | S. cerevisiae deletion strains, locus YLR320W, strain mms22, stronger effect = lower value 1.04 | S. cerevisiae deletion strains, locus YLR330W, strain CHS5, stronger effect = lower value 1 | S. cerevisiae deletion strains, locus YLR342W, strain FKS1 (second series), stronger effect = lower value 1.02 | S. cerevisiae deletion strains, locus YLR342W, strain FKS1, stronger effect = lower value 1.01 | S. cerevisiae deletion strains, locus YLR357W, strain rsc2, stronger effect = lower value 1 | S. cerevisiae deletion strains, locus YLR370C, strain arc18, stronger effect = lower value 1.03 | S. cerevisiae deletion strains, locus YLR371W, strain rom2, stronger effect = lower value 1.01 | S. cerevisiae deletion strains, locus YLR384C, strain iki3, stronger effect = lower value 1.03 | S. cerevisiae deletion strains, locus YLR418C, strain cdc73, stronger effect = lower value 0.983 | S. cerevisiae deletion strains, locus YML016C, strain PPZ1, stronger effect = lower value 0.996 | S. cerevisiae deletion strains, locus YML032C, strain rad52, stronger effect = lower value 0.981 | S. cerevisiae deletion strains, locus YML120C, strain ndi1, stronger effect = lower value 1.01 | S. cerevisiae deletion strains, locus YML124C, strain tub3, stronger effect = lower value 0.991 | S. cerevisiae deletion strains, locus YMR058W, strain fet3, stronger effect = lower value 1.02 | S. cerevisiae deletion strains, locus YMR078C, strain ctf18, stronger effect = lower value 0.991 | S. cerevisiae deletion strains, locus YMR125W, strain sto1, stronger effect = lower value 1.01 | S. cerevisiae deletion strains, locus YMR129W, stronger effect = lower value 1.02 | S. cerevisiae deletion strains, locus YMR205C, strain PFK2, stronger effect = lower value 1.06 | S. cerevisiae deletion strains, locus YMR223W, strain ubp8, stronger effect = lower value 0.977 | S. cerevisiae deletion strains, locus YMR231W, strain pep5, stronger effect = lower value 1.02 | S. cerevisiae deletion strains, locus YMR263W, strain SAP30, stronger effect = lower value 1.02 | S. cerevisiae deletion strains, locus YMR307W, strain GAS1, stronger effect = lower value 1.15 | S. cerevisiae deletion strains, locus YNL067W, strain RPL9B, stronger effect = lower value 1.02 | S. cerevisiae deletion strains, locus YNL071W, strain lat1, stronger effect = lower value 1.01 | S. cerevisiae deletion strains, locus YNL128W, strain TEP1, stronger effect = lower value 1 | S. cerevisiae deletion strains, locus YNL183C, strain NPR1, stronger effect = lower value 0.94 | S. cerevisiae deletion strains, locus YNL209W, strain ssb2, stronger effect = lower value 1.04 | S. cerevisiae deletion strains, locus YNL233W, strain BNI4, stronger effect = lower value 1.05 | S. cerevisiae deletion strains, locus YNL248C, strain rpa49, stronger effect = lower value 1.02 | S. cerevisiae deletion strains, locus YNL250W, strain rad50, stronger effect = lower value 0.98 | S. cerevisiae deletion strains, locus YNL271C, strain bni1, stronger effect = lower value 0.995 | S. cerevisiae deletion strains, locus YNL298W, strain CLA4, stronger effect = lower value 0.985 | S. cerevisiae deletion strains, locus YNL307C, strain MCK1, stronger effect = lower value 1 | S. cerevisiae deletion strains, locus YNL322C, strain KRE1 (second series), stronger effect = lower value 1.02 | S. cerevisiae deletion strains, locus YNR049C, strain mso1, stronger effect = lower value 1.03 | S. cerevisiae deletion strains, locus YNR052C, strain pop2, stronger effect = lower value 0.994 | S. cerevisiae deletion strains, locus YOL012C, strain htz1 1.39 | S. cerevisiae deletion strains, locus YOL147C, strain pex11, stronger effect = lower value 0.993 | S. cerevisiae deletion strains, locus YOR001W, strain rrp6, stronger effect = lower value 1.02 | S. cerevisiae deletion strains, locus YOR061W, strain CKA2, stronger effect = lower value 1.02 | S. cerevisiae deletion strains, locus YOR069W, strain VPS5, stronger effect = lower value 0.995 | S. cerevisiae deletion strains, locus YOR070C, strain gyp1, stronger effect = lower value 1.02 | S. cerevisiae deletion strains, locus YOR080W, strain dia2, stronger effect = lower value 1.03 | S. cerevisiae deletion strains, locus YOR083W, strain WHI5, stronger effect = lower value 1.01 | S. cerevisiae deletion strains, locus YOR106W, strain vam3, stronger effect = lower value 1.04 | S. cerevisiae deletion strains, locus YOR136W, strain idh2, stronger effect = lower value 0.975 | S. cerevisiae deletion strains, locus YOR144C, strain elg1, stronger effect = lower value 0.999 | S. cerevisiae deletion strains, locus YOR184W, strain ser1, stronger effect = lower value 1.02 | S. cerevisiae deletion strains, locus YOR231W, strain MKK1, stronger effect = lower value 0.987 | S. cerevisiae deletion strains, locus YOR265W, strain rbl2, stronger effect = lower value 1.02 | S. cerevisiae deletion strains, locus YOR270C, strain vph1, stronger effect = lower value 1.07 | S. cerevisiae deletion strains, locus YOR290C, strain snf2, stronger effect = lower value 1.01 | S. cerevisiae deletion strains, locus YOR316C, strain cot1, stronger effect = lower value 0.992 | S. cerevisiae deletion strains, locus YPL051W, strain arl3, stronger effect = lower value 1.03 | S. cerevisiae deletion strains, locus YPL055C, strain LGE1, stronger effect = lower value 1.06 | S. cerevisiae deletion strains, locus YPL078C, strain atp4, stronger effect = lower value 1 | S. cerevisiae deletion strains, locus YPL106C, strain sse1, stronger effect = lower value 1.04 | S. cerevisiae deletion strains, locus YPL240C, strain hsp82, stronger effect = lower value 1.01 | S. cerevisiae deletion strains, locus YPL256C, strain CLN2, stronger effect = lower value 0.991 | S. cerevisiae deletion strains, locus YPR119W, strain clb2, stronger effect = lower value 0.992 | S. cerevisiae deletion strains, locus YPR141C, strain kar3, stronger effect = lower value 1 | S. cerevisiae deletion strains, locus YPR163C, strain tif3, stronger effect = lower value 0.996 | S. cerevisiae deletion strains, locus YPR167C, strain met16, stronger effect = lower value 0.988 | S. cerevisiae deletion strains, strain wtn01, stronger effect = lower value 0.966 | S. cerevisiae strains, strain wild type, stronger effect = lower value 1.03
